According to PubChem BioAssay (NCATS):
Inconclusive results are not listed. Activity calls are given as the source filed them. Calls follow the shape of the full dose curve.

What follows are compounds tested against Atrial natriuretic peptide receptor 2 (Homo sapiens) (UniProt P20594) (assay: Natriuretic polypeptide receptor (hNpr2) antagonism - Pilot subtype selectivity assay (AID 1347050)). Conditions: NPR2-expressing cells, cGMP antagonist-mode read-out; series mostly up to 38.3 µM.
Experimental: F. Fan, B. F. Binkowski, B. L. Butler, P. F. Stecha, M. K. Lewis, K. V. Wood, Novel genetically encoded biosensors using firefly luciferase. ACS Chem Biol 3, 346-351 (2008).
PROTOCOL TABLE (as described by Inglese J, Shamu CE and Guy RK. 2007)
SEQUENCE No. (e.g., 1, 2, 3, etc.); […] (e.g., Cells, Incubation, Reagent, etc.); VALUE and DESCRIPTION.
1. Cells. Seed 1500 HEK293 cGMP-sensor cells expressing hNpr2 per well in 4uL into Greiner 1536-well white/solid bottom high base, TC plates.
2. Incubation. Incubate plated cells at 37C in 5% CO2, 95% RH overnight.
3. Reagent. Add 1uL per well GloSensor reagent from Promega (2% final concentration) or CO2 independent media vehicle control to respective columns of Greiner 1536-well plates.
4. Incubation. Incubate plated cells at ambient temperature for 2 h., protect from light.
5. Compounds. Library compounds and DMSO vehicle control added at 23nL per well, transferred by Pin Tool.
6. Incubation. Incubate plated cells for 30 min. at ambient temperature, protect from light.
7. Detector. GloSensor baseline pre-read luminescence measured using CCD-based camera (Viewlux).
8. Compound. Add 1uL of hNppC peptide to 1 nM final concentration to stimulate hNpr2 or CO2 independent media as vehicle control.
9. Incubation. Incubate treated cells at ambient temperature for 20 min., protect from light.
10. Detector. GloSensor post-hNppC luminescence measured using CCD-based camera (Viewlux).
NOTES (numbers refer to Sequence numbers above)
1. HEK293 cells expressing hNpr2 and GIP/pGS-40F were grown to 85-95% confluence (48-72 h) in T175 culture flasks (CO2 independent media supplemented with 10% FBS, 1% Pen/Strep antibiotics, and 1 ug/mL puromycin). Trypsinize and harvest cells from T175 culture flasks and filter through 40 um cell strainer. Cells counted with Invitrogen Countess (30,000,000 - 50,000,000 cells/flask). Cells diluted to a final concentration of 375 cells/uL in CO2 independent media and a Millipore multidrop used to dispense 1500 cells per well (4uL/well) into 9 x1536-well Greiner White/Solid bottom, high base tissue-culture treated (TC) plates and one Aurora 1536-well Black/Clear bottom, low base, TC plate (for visual inspection of cell health throughout the duration of the assay).
2. Cells incubated for 24 h. at 37C in 95% RH incubator with metal lid having gas-exchange holes.
3. Prepare GloSensor Reagent (Promega): Reconstitute GloSensor luciferase substrate by adding 8.2mL Hepes buffer to 250mg substrate, mix well, protect from light and stored at -80C. Prepare a fresh 12% GloSensor solution in CO2 independent supplemented plating media (see above). Mix well and store at ambient temperature, protected from light. 1uL 12% GloSensor Luciferase Reagent added (2% final concentration) to respective columns of 9 x 1536-well Greiner plate with BioRaptr, 1uL CO2 independent plating media added to respective columns as vehicle control with BioRaptr.
4. Cells incubated for 2 h. at ambient temperature, protected from light with metal lid having gas-exchange holes.
5. 23nL of LOPAC1280 library compounds (7 plates) or DMSO vehicle control transferred to 9 Greiner white/solid bottom high base, TC plates in 7 interplate 1:5 titrations (see Yasgar, A. et al. 2008) with Pintool. Two of the 9 plates are DMSO-only in compound field at beginning and end of compound library-treated plates.
6. Cells incubated for 30-50 min. at ambient temperature protected from light with metal lid having gas-exchange holes.
7. Read cellular baseline GloSensor luminescence in presence of test library compounds on the ViewLux [Exposure = 10 s.; Gain = High; Speed = Slow; and Binning = 2X.]
8. hNppC peptide agonist solution prepared at 1 mM (in H2O) stock concentration. From this a working dilution was prepared at 6 nM in CO2 Independent media. […]

Chain of Atrial natriuretic peptide receptor 2 (Homo sapiens) (P20594 whole entry, looked up): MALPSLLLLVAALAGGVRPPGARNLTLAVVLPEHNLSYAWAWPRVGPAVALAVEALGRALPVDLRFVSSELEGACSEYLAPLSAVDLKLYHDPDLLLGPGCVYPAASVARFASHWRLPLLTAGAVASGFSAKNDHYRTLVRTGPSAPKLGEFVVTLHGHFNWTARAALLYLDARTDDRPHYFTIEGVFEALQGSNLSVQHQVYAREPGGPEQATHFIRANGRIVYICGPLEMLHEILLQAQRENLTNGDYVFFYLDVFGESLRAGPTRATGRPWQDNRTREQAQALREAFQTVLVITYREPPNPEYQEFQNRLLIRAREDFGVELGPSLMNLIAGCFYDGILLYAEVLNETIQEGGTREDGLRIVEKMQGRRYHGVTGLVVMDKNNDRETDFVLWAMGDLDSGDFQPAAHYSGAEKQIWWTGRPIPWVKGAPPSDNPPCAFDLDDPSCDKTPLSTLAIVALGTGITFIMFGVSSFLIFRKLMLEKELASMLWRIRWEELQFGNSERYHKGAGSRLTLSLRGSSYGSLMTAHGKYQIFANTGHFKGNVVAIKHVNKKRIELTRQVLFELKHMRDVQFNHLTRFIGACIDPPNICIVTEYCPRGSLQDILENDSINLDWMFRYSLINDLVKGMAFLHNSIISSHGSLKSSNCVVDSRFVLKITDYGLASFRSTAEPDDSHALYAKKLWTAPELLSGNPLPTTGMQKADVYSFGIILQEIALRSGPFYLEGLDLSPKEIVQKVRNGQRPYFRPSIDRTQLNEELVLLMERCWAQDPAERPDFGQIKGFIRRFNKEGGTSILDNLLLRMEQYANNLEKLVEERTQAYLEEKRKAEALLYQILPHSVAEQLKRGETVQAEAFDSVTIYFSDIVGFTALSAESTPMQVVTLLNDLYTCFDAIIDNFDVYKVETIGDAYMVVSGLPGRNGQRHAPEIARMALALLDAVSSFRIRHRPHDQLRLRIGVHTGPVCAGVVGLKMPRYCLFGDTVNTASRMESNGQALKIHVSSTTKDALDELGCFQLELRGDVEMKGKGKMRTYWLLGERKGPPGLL

SMILES | outcome
CC(C)N(CCC(C(N)=O)(c1ccccc1)c1ccccn1)C(C)C (stereo not given) | inactive
COc1ccc2c(c1OC)C(=O)O[C@H]2[C@@H]1c2cc3c(cc2CCN1C)OCO3 | inactive
O=c1[nH]oc2c1CCNC2 | inactive
O=C(CCCN1CCC2(CC1)C(=O)NCN2c1ccccc1)c1ccc(F)cc1 | inactive
CCC1(c2ccc(N)cc2)CCC(=O)NC1=O (stereo not given) | inactive
CC(NC(C)(C)C)C(=O)c1cccc(Cl)c1 (stereo not given) | inactive
CN1C(=O)CCS(=O)(=O)C1c1ccc(Cl)cc1 (stereo not given) | inactive
Cc1ncsc1CCCl | inactive
CCCCC/C=C\C/C=C\C/C=C\C/C=C\CCCC(=O)NCC(=O)O | inactive
NCCc1ccc(O)cc1 | inactive
CC(C)c1cccc(C(C)C)c1O | inactive
CC(C)(C)NCC(O)c1ccccc1Cl (stereo not given) | inactive
O=C(O)CCCc1ccc(N(CCCl)CCCl)cc1 | inactive
O=P1(N(CCCl)CCCl)NCCCO1 (stereo not given) | inactive
C=C(C)[C@H]1CN[C@H](C(=O)O)[C@H]1CC(=O)O | inactive
